A number with no mark means an inactive call. The source made the active and inactive calls.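 How the source made its calls: active means fitted half-maximal concentration AC50 at or below ten times the highest valid tested dose, with signal falling as DNA is displaced (actives reach about 34 µM in these data); inconclusive means flat fit at moderate signal loss, or poor fit quality; inactive means the rest, including signal rising instead of falling.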 Some results are limits rather than exact numbers.

This assay can be described thus: acridine orange-DNA binding displacement – biochemical, fluorescence polarization, cherry-picked samples, set 2, artefact control for KSHV LANA DNA-binding inhibitor project, dose response (AID 504727). Conditions: series mostly up to 35 µM. For orientation: Fluorescence polarisation rises when a labelled molecule tumbles more slowly, as on binding a larger partner.
As for `Nc1c(/C=C2/C=CC(=O)C(O)=C2)c(=O)nc2sc(CC(=O)N3CCCC3)nn12`, the AC50 result is “inactive”.
The same measure for `O=C(O)COc1ccc2c(c1)O/C(=C\c1ccco1)C2=O`: “inactive”; for `NC(=O)C1=NOC(CNc2ncc(C(F)(F)F)cc2Cl)C1` (stereo not drawn): “inactive”; for `CC1Cc2ccccc2N1C(=O)CCS(=O)(=O)c1cccs1` (stereo not drawn): “inactive”.
The same measure for `O=C1/C(=C/c2ccco2)Oc2c1ccc(O)c2CN1CCCCC1`: 18.9 µM (active).
Regarding `O=c1ccc2c(-c3ccccc3S(=O)(=O)O)c3ccc(O)c(O)c3oc-2c1O`, the AC50 result is “inactive”.
`COc1cccc2c1NC(C(=O)O)C1CC=CC21` (stereo not drawn): the AC50 entry was “inactive”.
The result for `O=C(COC(=O)c1ccc([N+](=O)[O-])o1)NCCCc1ccccc1` reads “inactive”; that for `Nc1cc(N)nc(SCC(=O)N2CCCCC2)n1`, “inactive”.
In the case of `COC(=O)c1sc(C(F)(F)F)c(-c2ccccc2)c1S(=O)(=O)N1CCOCC1`, the AC50 entry is “inactive”.
For `Cc1ccccc1C1=C/C(=C(\SS/C(C(=O)c2ccc(OCC(=O)O)c(Cl)c2Cl)=C2\C=C(c3ccccc3C)SS2)C(=O)c2ccc(OCC(=O)O)c(Cl)c2Cl)SS1`, the AC50 result was “inactive”.
The result for `COC(=O)c1cccc(COC(=O)c2ccccc2NC(=O)c2ccco2)c1` reads “inactive”; that for `O=C(O)c1ccccc1NC(=O)c1cc(-c2ccccc2)nc2ccccc12`, “inactive”; that for `O=c1c2cc(O)c(O)cc2oc2cc(O)c(C3OC(CO)C(O)C(O)C3O)c(O)c12` (stereo not drawn), “inactive”.
Turning to `CCOC(=O)CCCn1c(C)nc(=O)c(-c2ccccc2)c1C`, the AC50 result was “inactive”.
Regarding `CN(c1ccc(OCC(=O)OCC(=O)c2c(N)n(C)c(=O)n(C)c2=O)cc1)S(=O)(=O)c1ccc2ccccc2c1`, the AC50 entry was “inactive”.
Take `CC(C)CC(=O)Nc1nnc(CSCc2ccc(F)cc2)s1`: the AC50 result is “inactive”.
The result for `Oc1ccc2nnc3c(Br)cnn3c2c1` reads 8.34 µM (active); that for `Cc1ccc(CSc2ncnc3onc(C)c23)cc1`, “inactive”.
As for `COc1ccc(/C=C/c2cc(C(F)(F)F)[nH]c(=O)n2)cc1OC`, the AC50 entry was “inactive”.
Take `CN(C)/C=C1\C=C2C(=O)c3ccccc3N2C1=O`: the AC50 is 0.065 µM (active).
On to `O=C(c1cnn2c(-c3ccccc3)cc(-c3ccccc3)nc12)N1CCN(Cc2ccccc2)CC1`, for which the AC50 entry is “inactive”.
As for `C=CCNC(=S)N1CCN(S(=O)(=O)c2ccc(C)cc2)CC1`, the AC50 entry was “inactive”.
`CCOC(=O)c1cnc(SC)nc1Sc1ccc(Cl)cc1Cl`: the AC50 entry was “inactive”.
With `COc1cccc2c1C(=O)c1c(O)c3c(c(O)c1C2=O)C[C@@](O)(C(C)=O)C[C@@H]3O[C@H]1C[C@H](N)[C@H](O)[C@H](C)O1`, the AC50 was 1.89 µM (active).
The result for `CC(/C=C1\SC(=S)N(CCCC(=O)Nc2ccc(C(=O)O)cc2)C1=O)=C\c1ccccc1` reads “inactive”; that for `CCc1ccc(C2CC(c3cccc(Cl)c3)n3nc(N)nc3N2)cc1` (stereo not drawn), “inactive”; that for `COC(=O)Cn1c(=NC(=O)c2sc3ccccc3c2Cl)sc2cc(S(N)(=O)=O)ccc21`, “inactive”.
In the case of `O=C1/C(=C/C=C/c2ccco2)SC(=S)N1NS(=O)(=O)c1ccccc1`, the AC50 result was “inactive”.
As for `CCCCCn1nc(-c2ccccc2)c2nc3ccccc3nc21`, the AC50 was over 35 µM.
The result for `Cc1noc(C)c1-c1nc(CSc2ccccc2)no1` reads “inactive”; that for `O=C(CN1CCN(C(=O)CNC(=O)c2ccc3c(c2)OCO3)CC1)Nc1ccc(F)cc1`, “inactive”.
Regarding `O=C1CC(=O)N(Cc2ccco2)C(=O)N1`, the AC50 entry was “inactive”.
With `N=C1/C(=C/c2ccc(-c3cccc(C(=O)O)c3)o2)C(=O)N=C2SC(CC(=O)N3CCOCC3)=NN12`, the AC50 result was “inactive”.
On to `O=C(c1cccc(S(=O)(=O)NCc2ccccc2)c1)N1CCN(c2ccccc2Cl)CC1`, for which the AC50 result was “inactive”.
For the compound `O=C(COc1cccc(F)c1)Nc1nc(-c2cccnc2)cs1`, the AC50 entry was “inactive”.
On to `Cc1ccc(NC(=O)CN(C)C(=O)c2nn(C)c(=O)c3ccccc23)cc1`, for which the AC50 result was “inactive”.
As for `CSC(=NS(=O)(=O)c1ccc(N)cc1)NS(=O)(=O)c1cccs1`, the AC50 entry is “inactive”.

Broadly, the AC50 is the midpoint of the concentration-response curve, whichever way the signal moves.

The values are drawn from PubChem BioAssay AID504727 (Broad Institute, 2011).
